TDP1 block: TDP1 (human) enzyme inhibition | recombinant TDP1, AlphaScreen DNA substrate cleavage | Potency, µM (doses to about 130 µM), for inactives: at the top dose activity change, negative = inhibition, actives largely listed as inhibitors | 350,000 compounds, 0.28% hits | AID 485290; also: nearly all actives have a fitted effect of over 40% in size
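Here, a 5' biotin and 3' phosphotyrosine-FITC DNA oligonucleotide reports Tdp1 activity: intact substrate bridges AlphaScreen beads, while cleavage leaves a 3' phosphate and drops signal. All incubations at room temperature.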
VP16 counter: inhibits Gal4-VP16 luciferase reporter, ROR gamma counter-screen. Drosophila S2 Gal4-VP16 UAS-luciferase, luminescence, 20 h. Potency, µM (series often up to 53.6 µM), for inactives: top-dose activity, negative = inhibition, hits mostly inhibitors. 310,000 compounds, 3.5% hits. AID 2546;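 also: Gal4-VP16 expression switched on by copper sulfate through the metallothionein promoter; nearly all actives have a fitted effect of over 50% in size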
TDP1 cell noCPT: qHTS for Inhibitors of human tyrosyl-DNA phosphodiesterase 1 (TDP1): qHTS in cells in absence of CPT | DT40 Tdp1-/- hTDP1 cells, no CPT, ATP luminescence, 48 h | Potency, µM (doses to about 46.2 µM), for the others: at the top dose activity change, negative = growth inhibition, usual class: inhibitors | 420,000 compounds, 15% hits | AID 686978, 2013; also: nearly all actives have a fitted effect of over 55% in size
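Readout: luminescence from CellTiter-Glo after 30 min in the dark at RT. Cells: DT40 Tdp1-/- with stable hTDP1, 400/well. Exposure: compounds alone, ≥48 hr, 37 °C.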
RORg inh: inhibitors of mouse ROR gamma transcriptional activity; P51450; Drosophila S2 Gal4-RORgamma UAS-luciferase reporter, 20 h; Potency, µM (titrated, usually from 53.6 µM), for inactives: at the highest dose activity change, negative = inhibition, hits mostly inhibitors; 310,000 compounds, 5.4% hits; also: nearly all actives have a fitted effect of over 60% in size
Target sequence (P51450 whole entry, looked up, the tested form may be a part): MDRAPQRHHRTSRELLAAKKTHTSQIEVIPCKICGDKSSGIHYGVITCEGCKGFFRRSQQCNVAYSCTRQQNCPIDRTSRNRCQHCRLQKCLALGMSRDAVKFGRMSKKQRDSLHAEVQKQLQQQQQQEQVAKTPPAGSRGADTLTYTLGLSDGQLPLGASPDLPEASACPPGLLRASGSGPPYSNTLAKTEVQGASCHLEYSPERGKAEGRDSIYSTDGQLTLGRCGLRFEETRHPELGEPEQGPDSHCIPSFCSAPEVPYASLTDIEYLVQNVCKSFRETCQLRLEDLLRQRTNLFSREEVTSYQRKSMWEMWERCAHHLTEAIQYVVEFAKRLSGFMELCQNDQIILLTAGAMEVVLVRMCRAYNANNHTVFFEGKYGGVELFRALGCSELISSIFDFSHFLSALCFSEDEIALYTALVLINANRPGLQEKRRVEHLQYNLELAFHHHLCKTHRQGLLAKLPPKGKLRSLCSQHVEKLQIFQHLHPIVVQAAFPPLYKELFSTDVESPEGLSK
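Drosophila Schneider cells stably carrying a metallothionein-driven Gal4 DBD–ROR gamma fusion and a UAS-Photinus luciferase reporter were exposed to compound for 1 hr, then induced with copper sulfate (700 uM final) for 20 hr at ambient temperature before luminescence reading.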
DT40 TDP1 CPT: DT40-hTDP1 cell growth loss with CPT; AID 686979; chicken DT40 Tdp1-/-;hTDP1 cells + 20 nM CPT, ATP luminescence, 48 h; Potency, µM (doses to about 46.2 µM), for the others: at the highest dose activity change, negative = growth inhibition, actives largely listed as inhibitors; 420,000 compounds, 12% hits; also: nearly all actives have a fitted effect of over 55% in size
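Chicken DT40 Tdp1-/- cells stably complemented with human TDP1 were seeded at 400 cells/well in medium containing 20 nM camptothecin, exposed to pin-transferred compounds, and grown at 37 °C for at least 48 hr. Viability was read as ATP luminescence.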
Active calls of the source: *; ? = inconclusive; / = no result shown; [ ] = remark or other dose. Sampled rows, rich in hits. Any-hit rate of the full collection: about 19%. Calls follow the shape of the dose curve; as a rule, active = well fitted curve in the direction sought with a large enough effect; inconclusive = small, poorly fitted or top-dose-only effect, or another doubt; inactive = no such curve, though single readings can be large; an effect the other way counts as inactive or inconclusive. % is scaled to controls: 0 for no effect and ±100 for the full control effect; potency is read from the fitted curve at half-maximal effect.

SMILES | TDP1 block | VP16 counter | TDP1 cell noCPT | RORg inh | DT40 TDP1 CPT
C=CCc1ccccc1OCCn1nnc2ccccc21 | / | -4% | 23µM* | -9% | ?
Cc1ccsc1C(=O)Nc1nc2ccccc2[nH]1 | 9% | 7.1µM* | ? | 2µM* | ?
COc1ccc(NC(=O)CCNC(=O)C2CCN(S(=O)(=O)c3ccc(F)cc3)CC2)cc1OC | 10% | -10% | 18% | -2% | 1%
CCOc1ccc(N2CC(NC(=O)c3ccc(S(=O)(=O)N4CCCCC4)cc3)CC2=O)cc1 (stereo not given) | 0% | / | ? | / | ?
CN1CCN(Cc2nc(-c3cccs3)no2)CC1c1ccccc1 (stereo not given) | 3% | -11% | -16% | -3% | ?
O=C(/C=C/c1ccc(Br)o1)NC(c1ccccc1)c1ccccc1 | 3% | 0% | ? | 9% | 9.2µM*
C=CCNC(=S)N/N=C/c1ccc(-c2cc(Cl)ccc2Cl)o1 | 5% | -4% | ? | 2% | ?
CCOC(=O)C1C(C)=CC(=O)CC1c1ccco1 (stereo not given) | -6% | 9% | ? | 0% | -11%
CCOc1ccccc1NC(=O)CSc1ncc2c(n1)-c1ccccc1N(CC)S2(=O)=O | -8% | / | 16µM* | / | 23µM*
COc1ccc(S(=O)(=O)N2CCCC(C(=O)Nc3cccc(C(C)=O)c3)C2)cc1 (stereo not given) | 5% | 4.5µM* | ? | ? | ?
Cn1cnnc1SCC(=O)NNC(=O)COc1ccc(Cl)cc1 | 5% | 3% | 2% | -2% | 3%
O=C(/C=C/NNC(=O)c1ccccc1)c1ccc(Br)cc1 | 10% | 3% | 4.6µM* | ? | 3.3µM*
COc1ccc(C)cc1NC(=O)C1CCCN(S(=O)(=O)c2cccs2)C1 (stereo not given) | 0% | -3% | ? | 28% | -21%
COc1ccc(-n2nc3c(N4CCCC(C(=O)NCc5cccc(F)c5)C4)nnc(C)c3c2C)cc1 (stereo not given) | 6% | / | 13µM* | / | 8.2µM*
Cc1nnc(NC(=O)C2CCN(C(=O)c3ccsc3)CC2)s1 | / | / | 3% | / | -9%
O=C1NC(c2cccnc2)C(C(=O)c2cccs2)C(O)(C(F)(F)F)N1 (stereo not given) | 1% | -3% | -14% | 48% | ?
Cc1cc(NC(=O)c2ccc3c(c2)OCCO3)cc(-c2nc3ccccc3o2)c1O | 2% | / | / | / | /
CC1=Nc2ccccc2N=C(NC(=O)CSC(=S)N2CCCCC2)C1c1ccccc1 (stereo not given) | 4% | 7% | ? | 27% | -20%
COc1cc(NC(=O)CSc2nc3nc(C)c(Cc4ccc(C)cc4)c(C)n3n2)cc(OC)c1 | 3% | / | 8.2µM* | / | ?
CC1CCCC(NC(=O)CSc2nnc(N)s2)C1C (stereo not given) | 3% | -8% | 2% | 0% | 1%
CC1=C(c2ccc(C)c(C)c2)S(=O)(=O)N(Cc2ccc(C(=O)NCc3ccc(C)cc3)cc2)C1=O | 2% | / | ? | / | ?
O=C(NC1CCCCC1)c1cc(Nc2cccc(C(F)(F)F)c2)nc2ccccc12 | 0% | / | ? | / | 21µM*
Cc1cc(NC(=O)COC(=O)[C@H](Cc2c[nH]c3ccccc23)NC(=O)c2ccc(F)cc2)no1 | 6% | ? | -14% | ? | -8%
O=c1[nH]cnc2nc(-c3ccccc3)c(-c3ccccc3)nc12 | 5% | -6% | 2.9µM* | 11% | 1.5µM*
O=C(N/N=C/c1coc2ccc(Cl)cc2c1=O)c1ccncc1 | 6% | 2% | ? | -5% | ?
SMILES | TDP1 block | VP16 counter | TDP1 cell noCPT | RORg inh | DT40 TDP1 CPT
Cc1ccc(CNC(=O)C(=O)Nc2c3c(nn2-c2ccc(F)cc2)CSC3)cc1 | 10% | / | 5.2µM* | / | ?
Cc1cccc(COCC(Cc2ccccc2)N2CCN(C(=O)c3cccc(Cl)c3)CCC2=O)c1 (stereo not given) | 0% | 5% | 18µM* | 17% | 26µM*
C=CC[C@@H](CC(=O)N(CCO)Cc1ccccc1)C(=O)N[C@H](COC(=O)[C@@H](CC=C)Cc1ccc(F)cc1)Cc1ccccc1 | 1% | / | 23µM* | / | ?
CN(C)c1ccc(Nc2nc(N)c3ccccc3n2)cc1 | / | 3.5µM* | 13µM* | ? | 26µM*
O=C(/C=C/c1ccco1)Nc1cc(Cl)ccc1C(=O)O | -8% | 3% | ? | 22% | ?
O=C(Cc1ccc(S(=O)(=O)N2CCOCC2)s1)Nc1ccc(S(=O)(=O)N2CCCCC2)cc1 | / | / | ? | / | 18µM*
Cc1c(Cl)ccc2sc(NC(=O)c3ccc(S(=O)(=O)N4CCCc5ccccc54)cc3)nc12 | 8% | / | 18µM* | / | ?
O=C(NCc1ccco1)c1cccc2c1C(=O)c1ccc(N3CCC(Cc4ccccc4)CC3)cc1S2(=O)=O | 1% | / | 13µM* | / | 13µM*
Cc1ccc(/C=C(/C#N)c2nc(CCN3C(=O)c4ccccc4C3=O)cs2)cc1 | 4% | -4% | ? | 19% | -26%
O=C(c1cc(S(=O)(=O)N2CCOCC2)ccc1F)N(CCc1ccccc1)Cc1ccccc1 | / | / | 23µM* | / | ?
CCOC(=O)[C@]12CCC=C1N(Cc1ccco1)C(=O)[C@H](CC(=O)N1CCCC1)C2 | / | / | -23% | / | -16%
Cc1ccc(-n2ncc3c(Nc4cccc(C(F)(F)F)c4)ncnc32)cc1C | 3% | / | ? | / | 21µM*
CCOC(=O)N1CCN(C(=O)C2CCCN(S(=O)(=O)c3ccc(F)cc3)C2)CC1 (stereo not given) | 5% | 0% | -21% | 22% | ?
CS(=O)(=O)c1ccc(C(=O)OCC(=O)N2CCCC2)cc1[N+](=O)[O-] | 1% | / | 4µM* | / | 5µM*
Cc1ccc(NC(=O)C2CCN(c3ncnc4sc(C)c(C)c34)CC2)cc1S(=O)(=O)N(C)C | / | / | 9.2µM* | / | 13µM*
COc1ccc(CN2C(=O)c3ccccc3C2=O)cc1C(=O)Nc1ccccc1N1CCOCC1 | 11% | 16% | 16µM* | 7% | ?
Cc1ccc(C(=O)NCCC(=O)N2CCC3(CC2)NCCc2[nH]cnc23)cc1C | 1% | 0% | 10% | -2% | -4%
CCC(C)Sc1ccc(-c2nc3ccccn3c2NCc2ccccc2)cc1OC (stereo not given) | 4% | / | ? | / | ?
COc1cc(/C=N/Nc2ccccn2)ccc1OCC(C)C | 9% | ? | 10µM* | ? | ?
Cc1ccc(-c2n[nH]c(=S)n2/N=C\c2ccco2)cc1 | 6% | 5.6µM* | ? | 6.3µM* | -4%
Cc1cccc(N2CCN(c3nc4ccccc4c(=O)n3-c3ccc(Cl)cc3)CC2)c1C | -2% | / | ? | / | -26%
CC(C)CCn1cnc2c(oc3nc4c(cc32)CCCC4)c1=O | 0% | ? | 21µM* | 10µM* | ?
CCOc1ccc(-c2nc(C#N)c(NCc3ccc4c(c3)OCO4)o2)cc1 | -3% | -10% | 15µM* | -14% | ?
COCCNC(=O)C1(C)CCCN(Cc2ccc(-c3ccccn3)cc2)C1 (stereo not given) | / | / | ? | / | -28%
COc1ccc(NC(=O)C2Cc3c(-c4ccco4)ccnc3O2)cc1OC (stereo not given) | / | / | ? | / | 23µM*

From PubChem
